# CF NFkB block: blocks PAF-induced NF-kB reporter in cystic fibrosis cells; KKLEB NF-kB-GFP reporter, GFP fluorescence overnight; inhibition, % at 5 µM; hit rate 0.86% among 360,000;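 active = at least 50% inhibition at 5 µM, scaled per plate between neutral and stimulator controls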;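 also: PAF is a Pseudomonas aeruginosa culture filtrate used as stimulus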
# Mdm2-MdmX inh: disrupts the human Mdm2-MdmX interaction; hit rate 3% among 330,000; SaOS-2 split-luciferase Mdm2/MdmX complementation, luminescence; O15151+Q00987; AID 485346; inhibition, % at 8 µM;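 active = inhibition of at least 50% at 8 µM in the primary screen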
# Target sequence (O15151 whole entry, looked up): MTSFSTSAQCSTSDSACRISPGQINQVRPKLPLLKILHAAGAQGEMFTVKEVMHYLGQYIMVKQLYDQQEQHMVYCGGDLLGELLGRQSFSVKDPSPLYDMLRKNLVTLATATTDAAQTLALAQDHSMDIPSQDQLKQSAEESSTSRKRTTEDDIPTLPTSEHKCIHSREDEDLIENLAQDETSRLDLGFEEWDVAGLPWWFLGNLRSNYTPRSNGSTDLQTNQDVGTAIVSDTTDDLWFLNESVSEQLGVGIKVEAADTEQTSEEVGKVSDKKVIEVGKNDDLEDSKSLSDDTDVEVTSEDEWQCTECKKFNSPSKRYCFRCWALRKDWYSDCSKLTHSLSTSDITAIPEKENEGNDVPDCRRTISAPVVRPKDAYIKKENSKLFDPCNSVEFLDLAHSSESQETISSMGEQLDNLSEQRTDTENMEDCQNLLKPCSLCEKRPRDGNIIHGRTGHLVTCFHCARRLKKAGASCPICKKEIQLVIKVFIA
# Target sequence (Q00987 whole entry, looked up): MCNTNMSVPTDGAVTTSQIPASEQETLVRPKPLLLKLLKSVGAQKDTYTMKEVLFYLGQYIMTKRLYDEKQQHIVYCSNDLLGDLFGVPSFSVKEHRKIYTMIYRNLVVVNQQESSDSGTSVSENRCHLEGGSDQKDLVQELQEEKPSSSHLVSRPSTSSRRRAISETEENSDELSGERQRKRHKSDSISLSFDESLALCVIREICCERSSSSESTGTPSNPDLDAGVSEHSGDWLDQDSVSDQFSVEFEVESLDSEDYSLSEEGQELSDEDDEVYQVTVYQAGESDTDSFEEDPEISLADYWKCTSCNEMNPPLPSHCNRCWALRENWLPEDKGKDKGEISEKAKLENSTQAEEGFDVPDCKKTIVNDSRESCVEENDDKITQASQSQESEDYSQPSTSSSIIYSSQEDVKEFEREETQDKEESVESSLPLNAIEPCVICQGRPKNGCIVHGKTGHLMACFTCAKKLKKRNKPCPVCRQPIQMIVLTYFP
# ABHD5-PLIN5 inh: ABHD5-PLIN5 protein interaction inhibition; Split G. princeps luciferase complementation, luminescence, 4 h; hit rate 0.78% among 360,000; AID 602281; inhibition, % at 4 µM; Q00G26+Q8WTS1;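 active = inhibition above the mean inhibition across every tested compound plus 3 SD, cut at about 22% in these data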
# KKLEB tox: counter-screen for CF NF-kB inhibitors: cytotoxicity; hit rate 0.36% among 360,000; KKLEB CF airway cells viability, ATPlite luminescence, overnight; hits give low values; cells stimulated with P. aeruginosa culture filtrate; AID 602141; activity change (cytotoxicity), % at 5 µM;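 active = corrected activity change at or below -50% at 5 µM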
# HIF-2a inh: HIF-2a inhibition; 786-0 RCC cells HIF-2a reporter, luciferase luminescence, overnight; inhibition, % at 18.8 µM; hit rate 0.72% among 360,000;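 active = inhibition of the luminescence signal of 40% or more relative to plate controls, in a single-dose primary screen at 18.75 µM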
# Peg3 prom inh-1: inhibitors of Peg3 promoter. HeLa PEG-Prom luciferase reporter, luminescence, overnight. inhibition, % at 20 µM. hit rate 1.7% among 360,000;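 active = inhibition of at least 50% at 20 µM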
# Mdm2-MdmX conf: human Mdm2/MdmX binding inhibition, confirmed; shares compounds with Mdm2-MdmX inh; luminescent assay; inhibition, % at 8 µM; hit rate 55% among 10,000; AID 489028
# FLuc counter: counter-screen for Mdm2/MdmX inhibitors: full-length luciferase. shares compounds with Mdm2-MdmX inh. AID 504607. SaOS-2 full-length luciferase counterscreen, luminescence. hit rate 77% among 6,200. inhibition, % at 8 µM;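 active = mean inhibition at 8 µM reaching about 37%, which flags the compound as non-specific, limit read from the data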;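 also: p53-null SaOS-2 cells with luciferase driven by a doxycycline-inducible promoter; compound on cells about two nights before reading with doxycycline added after day one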
# Peg3 prom inh-2: confirmation of Peg3 promoter inhibitors; shares compounds with Peg3 prom inh-1; HeLa PEG-Prom luciferase reporter, luminescence, overnight; inhibition, % at 20 µM; hit rate 84% among 1,300; AID 602417;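 active = at 20 µM dose, 40% or more inhibition averaged across four replicates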
# CF NFkB conf: confirmation of cystic fibrosis induced NF-kB inhibitors; shares compounds with CF NFkB block; KKLEB CF airway cells, PAF-induced NF-kB-GFP fluorescence, overnight; inhibition, % at 5 µM; hit rate 64% among 1,300; AID 602472;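 also: stimulus PAF is a Pseudomonas aeruginosa filtrate and not platelet activating factor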
# Numbers stand for hits; 0 = inactive; - = no result shown. Most compounds without a hit are left out; they make up all but 4.6% or so of the library. Rule as the data show it, unless noted: active = inhibition above about 40%; inactive = the rest.
SMILES,CF NFkB block,Mdm2-MdmX inh,ABHD5-PLIN5 inh,KKLEB tox,HIF-2a inh,Peg3 prom inh-1,Mdm2-MdmX conf,FLuc counter,CF NFkB conf,others
Cc1ccccc1C(=O)N1CCN(c2ccc(NC(=O)CSc3ccc(Cl)cc3)cc2)CC1,61,61,0,0,0,0,49,42,71,
Cc1ccccc1C(=O)N1CCN(c2ccc(NC(=O)c3cccc(OC(C)C)c3)cc2)CC1,53,53,0,0,0,0,45,55,53,
Cc1ccc(C2/C(=C(\O)c3ccc4c(c3)OCCO4)C(=O)C(=O)N2CC2CCCO2)cc1 (stereo not drawn),0,0,0,0,0,0,-,-,-,
COc1ccc(N2CCN(C(CNC(=O)C(=O)NC3CCCC3)c3ccco3)CC2)cc1 (stereo not drawn),0,0,0,0,0,0,-,-,-,
NC(=S)c1csc(CCNC(=O)c2ccccc2)n1,0,-,0,0,0,0,-,-,-,
CC(C)Cc1nc2oc3c(NCC4CCCO4)ncnc3c2c2c1CCC2 (stereo not drawn),76.4,53.1,0,0,0,60.6,54.9,75.2,90.5,
C=C1C(=O)O[C@@]23[C@H]1CC[C@@H](C)[C@@H]2CC[C@@]1(C)O[C@@H]31,54,71,0,0,0,0,0,0,71,
Cc1cccc(CNc2ncnc3ccc(-c4ccoc4)cc23)c1,70,79,0,0,0,50,64,0,87,Peg3 prom inh-2=41
Nc1cccc2c1C(=O)N(C(=O)/C=C/c1cccc(F)c1)C2=O,52.2,55.5,0,0,0,79.9,49.6,65.4,0,
CCCSc1nnc(Sc2nnnn2-c2ccccc2)s1,56,66,0,0,0,68,64,56,0,
CCNC(=O)C1(C)CCCN(C(=O)c2nc3ccccc3s2)C1 (stereo not drawn),0,-,0,0,0,0,-,-,-,
O=[N+]([O-])c1cccc(/C=N/Nc2cc(N3CCOCC3)ncn2)c1,53,59,0,0,0,62,0,-,72,
CC(C)N1CCc2c(sc(NC(=O)c3nc4ccccc4s3)c2C(N)=O)C1,0,0,0,0,0,0,-,-,-,
COc1ccc(-c2cc(=O)oc3c(C)c(OC(=O)c4cccs4)ccc23)cc1,72.2,85.0,0,0,0,0,47.2,0,96.2,
COc1ccc(-c2cc(C(=O)OCC(=O)c3c(N)n(C)c(=O)n(C)c3=O)c3ccccc3n2)cc1,0,0,0,0,0,0,-,-,-,
NC(=O)c1ccc(N=Nc2c(O)c3ccccc3[nH]c2=O)cc1,-,0,-,-,-,-,-,-,-,
Cc1ccc2c(C)c(C)c(=O)n(C)c2c1,0,-,0,0,0,0,-,-,-,
CC(=O)N1Cc2cc(C(=O)NCC(F)(F)F)nc(-c3cccc(-c4cccnc4)c3)c2[C@@H]1CCO,-,-,0,-,0,-,-,-,-,
CCCCNC(=O)C1(C)CCCCN1C(=O)c1ccc2ccccc2n1 (stereo not drawn),0,-,0,0,0,0,-,-,-,
O=C(NNC(=O)c1ccccc1-c1ccccc1C(=O)O)c1ccccc1,0,0,0,0,0,0,-,-,-,
COc1cc(/C=C/C(=O)N2C(=O)c3cccc(N)c3C2=O)cc(OC)c1OC,64.2,71.1,0,0,0,64.7,58.1,79.1,0,
CCOC(=O)c1c(NC(=O)COc2cccc3c2CCN(Cc2ccc(F)cc2)C3=O)sc2c1CCC2,-,0,-,-,-,-,-,-,-,
CC1(C)CC(=O)c2sc(NC(=O)CCS(=O)(=O)c3ccccc3)nc2C1,68,71,0,0,0,0,0,-,0,
Cc1ccc(Nc2nc3nonc3[nH]c2=O)cc1Cl,52,76,0,0,0,0,80,72,81,
CCC(=O)c1ccc(OCC(=O)OCC(=O)Nc2cccc(S(=O)(=O)N3CCOCC3)c2)cc1,0,-,0,0,0,0,-,-,-,
SMILES,CF NFkB block,Mdm2-MdmX inh,ABHD5-PLIN5 inh,KKLEB tox,HIF-2a inh,Peg3 prom inh-1,Mdm2-MdmX conf,FLuc counter,CF NFkB conf,others
COc1ccc(-c2oc3ccc(-c4ccc5c(c4)OCO5)cc3c2C#CC2(O)CCCCC2)cc1,61,65,0,0,0,0,0,-,53,
CCOc1ccc(NCc2cc3c(C(C)(C)C)nn(-c4ccccc4)c3[nH]c2=O)cc1,55.4,95.8,0,0,0,0,0,90.7,72.9,
O=C(NCCCN1CCCC1=O)c1cccc(S(=O)(=O)N2CCCCC2)c1,0,0,0,0,0,0,-,-,-,
CCn1c(Oc2ccccc2F)nc2c1c(=O)n(C)c(=O)n2C,56,68,0,0,0,0,66,0,83,
CCOc1cccc2sc(NC(=O)CCS(=O)(=O)c3ccccc3)nc12,59,70,0,0,0,53,66,0,0,
CCCCn1c(N)c(N(CCOC)C(=O)CC2CCCCC2)c(=O)[nH]c1=O,0,-,0,0,0,0,-,-,-,
COc1cccc(-c2cnc(C(O)c3ccc(F)c(C)c3)[nH]2)c1 (stereo not drawn),0,-,0,0,0,0,-,-,-,
CCN(CC)C(=O)[C@H]1C[C@H](CC(=O)NCc2ccc(OC)c(OC)c2)C(=O)N2CCc3c([nH]c4cc(CCC(=O)N(C)C)ccc34)[C@]12C,0,0,0,0,0,0,-,-,-,
Cc1ccc2[nH]c3nc(N/N=C/c4cccc(O)c4)nnc3c2c1,0,0,0,0,0,0,-,-,-,
CCOC(=O)c1c(NC(=O)Cc2cccs2)sc(C(=O)NC2CCCCC2)c1C,51,66,0,0,0,0,0,-,0,
NS(=O)(=O)c1ccc(CCNC(=O)CSc2nc3c(sc(=S)n3-c3ccccc3)c(=O)[nH]2)cc1,0,-,0,0,0,0,-,-,-,
COc1ccc(OC)c(/C=C/C(=O)N2C(=O)c3cccc(N)c3C2=O)c1,60.2,63.3,0,0,0,63.6,48.1,0,0,
CC(C)NC(=O)CSc1ccccc1C(=O)N1CCN(S(=O)(=O)Cc2ccccc2)CC1,0,0,0,0,0,0,-,-,-,
CN1C(=O)c2cccc3c(S(N)(=O)=O)ccc1c23,0,0,0,0,0,0,-,-,-,
Cn1cc(-c2csc(C(O)(c3ccccc3)C(F)(F)F)n2)cn1 (stereo not drawn),0,-,0,0,0,0,-,-,-,
O=C1OC(Nc2nc(-c3ccc(F)cc3)cs2)c2ccccc21 (stereo not drawn),53,63,0,0,0,0,0,-,71,
COc1cc(NC(=O)c2cc3cccc(OC)c3o2)cc(C(=O)Nc2cccc(C(F)(F)F)c2)c1,62,59,0,0,0,0,56,41,70,
O=C(Cc1ccc(Cl)cc1)Nc1ccc2oc(=O)ccc2c1,0,0,0,0,0,0,-,-,-,
COc1ccc(NC(=O)c2cc3c(CO)cnc(C)c3oc2=Nc2cccc(F)c2)c(OC)c1,52,72,0,0,0,59,74,0,0,Peg3 prom inh-2=0
